Compound activity: PubChem, National Center for Advancing Translational Sciences (NCATS)
TrxR1 substrate: is turned over as a substrate by rat TrxR1. purified TrxR1 substrate turnover, NADPH consumption readout. Potency, µM (titrated, usually from 114 µM). 390,000 tested, 0.01% active. AID 588456; also: nearly all actives have a fitted effect of over 50% in size
Target sequence (O89049 whole entry, looked up): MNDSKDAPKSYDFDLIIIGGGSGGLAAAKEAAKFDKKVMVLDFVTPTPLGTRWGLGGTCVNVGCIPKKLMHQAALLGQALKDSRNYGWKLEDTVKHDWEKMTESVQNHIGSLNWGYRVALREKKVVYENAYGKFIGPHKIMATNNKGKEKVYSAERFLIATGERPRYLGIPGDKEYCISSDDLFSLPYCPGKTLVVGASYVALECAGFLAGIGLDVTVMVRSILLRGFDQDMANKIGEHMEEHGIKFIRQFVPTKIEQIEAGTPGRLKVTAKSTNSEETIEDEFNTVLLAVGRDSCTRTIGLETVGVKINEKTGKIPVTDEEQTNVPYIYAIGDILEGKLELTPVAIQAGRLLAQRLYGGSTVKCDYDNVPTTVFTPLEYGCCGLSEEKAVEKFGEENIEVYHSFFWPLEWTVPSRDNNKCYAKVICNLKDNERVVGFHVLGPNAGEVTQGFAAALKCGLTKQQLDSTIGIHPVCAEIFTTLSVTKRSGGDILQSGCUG
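Rat TrxR1, dispensed at 90 nM, was prereduced with 400 uM NADPH (final) for 5 min at ~22 deg C, then incubated with compound 15 min before 400 uM selenite. A first-read NADPH fluorescence drop versus no-compound background flagged substrates.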
Sfp inh: inhibitors of Bacillus subtilis Sfp phosphopantetheinyl transferase. Q9F4F7. Biochemical Sfp PPTase activity, qHTS. Potency, µM, usual class: inhibitors. 310,000 tested, 3.5% active;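 also: the enzyme is Sfp with the accession as filed and its product quenches rhodamine fluorescence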
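Fluorescence-quenching assay: 15 nM Sfp-PPTase preincubated 15 min at room temperature with compound, then 5 uM rhodamine-CoA and 12.5 uM BHQ-2-labelled YbbR peptide added. Fluorescence (ex 525/em 598 nm) read at start and after 30 min; difference gives rate.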
PLK1 PBD block: inhibitors of human PLK1 polo-box domain binding | Potency, µM, usual class: inhibitors | AID 720504 | Plk1 PBD binding of FITC phosphopeptide, fluorescence polarization | 360,000 tested, 2.8% active; also: series mostly up to about 57 µM; nearly all actives have a fitted effect of over 65% in size
VDR inh: blocks the human vitamin D receptor; P11473; VDR-SRC2-3 peptide fluorescence polarization, 2 h; Potency, µM, actives largely listed as inhibitors; 400,000 tested, 0.93% active
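Fluorescence polarization assay measuring small-molecule disruption of VDR binding to the coregulator peptide SRC2-3. Compounds were pin-transferred (23 nl) into the reagent mix and incubated 2 h at room temperature before reading.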
rTrxR1 inhibitor: blocks rat thioredoxin reductase 1; 390,000 tested, 1% active; O89049; recombinant rTrxR1, NADPH fluorescence consumption, selenite substrate; AID 588453; Potency, µM (series often up to 114 µM), hits mostly inhibitors; also: nearly all actives have a fitted effect of over 65% in size
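Rat TrxR1 (90 nM in the dispensed reagent) was pre-reduced with 400 uM NADPH for 5 min at room temperature, then incubated with compound for 15 min. After 400 uM selenite was added, NADPH fluorescence (Ex 340/Em 450 nm) was followed for 8 min.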
mIDH1 inhibitor: blocks human mutant IDH1 R132H enzyme | O75874 | IDH1-R132H enzyme, NADPH consumption, diaphorase/resazurin fluorescence | Potency, µM (highest dose often 76.6 µM), usual class: inhibitors | 390,000 tested, 0.093% active; also: nearly all actives have a fitted effect of over 65% in size
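IDH1-R132H (0.5 ug/mL dispensed) in pH 7.5 Tris buffer was preincubated 30 min with compound, then given a substrate mix of 0.016 mM NADPH and 2 mM alpha-KG for 80 min at room temperature; remaining NADPH was read by diaphorase/resazurin fluorescence.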
A number is an active result; – = inactive; ? = inconclusive; · = no result shown. Most compounds without a hit are left out; they make up all but 5.2% or so of the library. Calls follow the shape of the dose curve; as a rule, active = well fitted curve in the direction sought with a large enough effect; inconclusive = small, poorly fitted or top-dose-only effect, or another doubt; inactive = no such curve, though single readings can be large; an effect the other way counts as inactive or inconclusive.

SMILES	TrxR1 substrate	Sfp inh	PLK1 PBD block	VDR inh	rTrxR1 inhibitor	mIDH1 inhibitor
O=C(Nc1ccccc1)N(O)c1ccc(Cl)cc1	–	–	–	28µM	–	–
CCc1ccccc1NC(=O)CN1CCN(CC(=O)Nc2cc(C)ccc2OC)CC1	–	–	–	–	–	–
CCOC1=C(C#N)CC2(CC1)c1ccccc1-c1ccccc12	–	·	–	–	–	–
Nc1nc(N)c2ncc(C(=O)CCc3ccccc3)nc2n1	–	–	4.74µM	?	?	–
COc1ccc(CN(Cc2ccccc2)C(=O)c2cccc(C#N)c2)cc1COc1ccc(NC(C)=O)cc1	–	·	·	–	–	·
CC(=O)Nc1ccc(N2CCCCC2)cc1	–	–	–	–	–	–
CN(C)CCCNCC(=O)Nc1ccccc1N1CCOCC1	–	79µM	–	–	–	–
COc1ccc(C(=O)N(Cc2ccco2)Cc2cccs2)c(OC)c1	–	·	·	?	?	·
O=C(O)c1cc(N=Nc2ccc(-c3ccc(N=Nc4ccc(O)c(C(=O)O)c4)cc3)cc2)ccc1O	·	?	·	12.6µM	·	·
Cc1cc2nc(-c3ccc(C#N)cc3)c(Cc3ccsc3)n2c(C)c1Br	·	·	–	·	·	·
CC(C)C1(C)NC(c2ccc3c(c2)OCO3)=CC(c2ccccc2O)N1 (configuration not stated)	–	·	·	–	–	·
Cc1ccc(S(=O)(=O)C/N=C(/NC(=S)N(c2ccccc2)c2ccccc2)c2ccccc2)cc1	–	32µM	?	–	?	–
O=C(NC1CCCCC1)NC1CC2CCC(C1)N2C(=S)NCc1ccco1 (configuration not stated)	–	45µM	–	–	–	–
COC(=O)CC[C@H](N)C(=O)O	·	–	·	–	·	·
COc1ccc2c(/C=N/NS(=O)(=O)c3ccc(C)cc3)c[nH]c2c1	–	56.2µM	–	–	?	–
CC(C)Cc1ccc(-c2cc(=O)[nH][nH]2)cc1	–	–	16.8µM	–	–	–
O=P(c1ccccc1)(c1ccccc1)C(O)c1ccccn1 (configuration not stated)	–	79µM	–	–	–	–
O=C1C2C3CCC(C3)C2C(=O)N1Cc1ccco1 (configuration not stated)	–	–	–	–	–	–
NC1(C(=O)O)CC(C(=O)O)C1 (configuration not stated)	·	50µM	·	–	·	·
CCOC(=O)c1csc(N/N=C2\CCCc3ccccc32)n1	–	79.4µM	?	–	–	–
CCCCC(O)(CCCC)C(=O)NN(C(=O)OCC)c1ccccc1	–	–	–	–	–	–
Cc1cc(C)c(NC(=O)c2cccc(NC(=O)c3ccco3)c2)c(C)c1	–	–	–	–	–	–
N#Cc1c(-c2ccccc2)cc(-c2ccccc2)nc1SCCC(=O)O	–	45µM	21µM	?	–	–
COc1cccc2sc(N)nc12	–	·	–	–	–	–
CC(C)CCn1c(SCC(=O)NC2CC2)nc2cc(Cl)ccc2c1=O	–	·	–	–	–	–
SMILES	TrxR1 substrate	Sfp inh	PLK1 PBD block	VDR inh	rTrxR1 inhibitor	mIDH1 inhibitor
Cc1ccccc1N=C1NC(=O)/C(=C/c2cccnc2)S1	–	–	–	–	–	–
CCOc1ccc(NC(=O)Cn2c(=O)nc(-c3ccccc3)c3ccccc32)cc1	–	·	·	–	–	–
COc1ccc(NC(=O)c2oc3ccccc3c2NC(=O)c2ccco2)c(OC)c1	–	25.1µM	–	–	?	–
O=C(Nc1nnc(SCC(=O)N2CCOCC2)s1)C1CC(=O)N(c2ccccc2)C1 (configuration not stated)	–	–	–	–	–	–
O=C(O)CCc1cc(I)c(O)c(I)c1	·	–	·	–	·	·
O=c1ccc2c(OCCCCOc3ccccc3)c3ccoc3cc2o1	·	–	·	–	·	·
CCOC(=O)C1CCN(C(=O)CSc2n[nH]c(-c3ccccc3)n2)CC1	–	·	·	–	–	–
COc1ccc(-c2[nH]ncc2C(=O)NCc2ccc(F)cc2)cc1	–	·	·	–	–	·
COc1ccc(-c2ccc(CCC(=O)O)n2-c2ccccc2O)cc1	–	79µM	–	–	?	–
CC1=CC(=O)c2c(O)ccc(O)c2C1=O	·	25.1µM	·	·	·	·
COc1ccc(C(=O)Nc2ccc3nc(C)sc3c2)cc1S(=O)(=O)N1CCOCC1	·	·	–	·	·	–
C=C1c2cccc(OC)c2O[C@H](C(=O)OCC)[C@@H]1CCC(C)C	·	–	·	–	·	·
Cc1ccc(CN2CCC(NC(=O)c3ccccc3)CC2)cc1	–	–	30µM	–	–	–
